# Shown are actives, neighbours in structure and some others; about 7% of the full set was active somewhere.
# KAT2A inh – GCN5L2 (KAT2A) acetyltransferase inhibition | Q92830 | GCN5L2 HAT assay, ThioGlo1 CoA-SH fluorescence | Potency, µM (doses to about 58.9 µM), inactives show top-dose activity change, negative = inhibition, usual class: inhibitors | hit rate 0.21% among 390,000 | AID 504327; further: potency means the concentration at half of the fitted maximal effect; on the % scale 0 is the no-effect control and ±100 the full control effect
#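 Enzyme at 20nM final was mixed with library compounds for 15 min at room temperature. Peptide H3(1-25) at 75uM, acetyl-CoA at 70uM and ThioGlo1 at 50uM were then added. Plates were read immediately and after 20 min (Ex340nm/Em540nm).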
# HP1b binding inh – inhibitors of HP1-beta chromodomain binding to methylated histone tails; P83916; AlphaScreen HP1-beta / biotin-H3K9me3 peptide binding; Potency, µM (top dose mostly 114 µM), inactives show at the top dose activity change, negative = inhibition, actives largely listed as inhibitors; hit rate 0.56% among 390,000; further: potency means the concentration at half of the fitted maximal effect; nearly all actives have a fitted effect of over 70% in size
# Target sequence (P83916 whole entry, looked up): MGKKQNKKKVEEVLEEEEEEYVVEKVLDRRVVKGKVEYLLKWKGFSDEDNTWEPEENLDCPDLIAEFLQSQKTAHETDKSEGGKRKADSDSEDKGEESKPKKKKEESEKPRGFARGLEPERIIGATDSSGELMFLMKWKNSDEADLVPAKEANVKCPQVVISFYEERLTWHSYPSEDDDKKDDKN
#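 HP1-beta protein (50 nM final) preincubated 30 min at room temperature with biotinylated H3(1-18)K9me3 peptide (50 nM) in PBS pH 7.4, 0.01% Tween-20, then compound added for 30 min. AlphaScreen streptavidin donor/nickel chelate acceptor beads (10 ug/mL final), 30 min dark, luminescence read.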
# PI5P4Ka inh – blocks human PI5P4K alpha kinase activity. PI5P4Kalpha enzyme, ADP-Glo luminescence, 60 min; hits give low values. max response, %. hit rate 1.2% among 330,000. AID 652105; active means max response of -50% or lower; inconclusive means between -30% and -50%; inactive means -30% or higher; further: value at the top dose of about 77 µM; on the % scale 0 is the no-effect control and ±100 the full control effect
# Target sequence (P48426 whole entry, looked up): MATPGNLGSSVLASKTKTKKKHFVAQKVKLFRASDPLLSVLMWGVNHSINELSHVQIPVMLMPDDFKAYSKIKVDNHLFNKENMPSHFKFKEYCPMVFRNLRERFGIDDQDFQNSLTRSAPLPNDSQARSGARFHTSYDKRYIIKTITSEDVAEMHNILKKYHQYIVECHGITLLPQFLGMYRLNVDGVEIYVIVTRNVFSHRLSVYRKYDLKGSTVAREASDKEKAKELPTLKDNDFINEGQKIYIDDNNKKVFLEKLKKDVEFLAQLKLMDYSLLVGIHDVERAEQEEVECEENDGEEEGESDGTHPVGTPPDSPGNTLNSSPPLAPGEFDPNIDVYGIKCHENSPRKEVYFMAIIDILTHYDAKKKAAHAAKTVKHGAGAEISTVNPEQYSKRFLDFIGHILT
#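 Quantitative HTS of the MLSMR library against PI5P4Kalpha with substrate. ATP added last at 5 microM final; room temperature, 60 minutes. Remaining ATP depleted, ADP converted and read as luminescence.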
# PLK1 PBD block – blocks phosphopeptide binding to human PLK1 polo-box domain. AID 720504. Plk1 PBD binding of FITC phosphopeptide, fluorescence polarization. hit rate 2.8% among 360,000. P53350. Potency, µM, for inactives: max response, negative = inhibition, most hits filed as inhibitors; further: potency means the concentration at half of the fitted maximal effect; series mostly up to about 57 µM; on the % scale 0 is the no-effect control and ±100 the full control effect; nearly all actives have a fitted effect of over 65% in size
# JMJD2A Tudor – inhibitors of human JMJD2A Tudor domain; Potency, µM (series often up to 114 µM), without a hit: top-dose activity change, negative = inhibition, hits mostly inhibitors; AlphaScreen JMJD2A-Tudor / H3K4me3 peptide binding; O75164; hit rate 4.4% among 390,000; further: potency means the concentration at half of the fitted maximal effect; on the % scale 0 is the no-effect control and ±100 the full control effect; nearly all actives have a fitted effect of over 50% in size
# BAZ2B inh – BAZ2B (human) inhibition | AID 504333 | hit rate 4.4% among 360,000 | Potency, µM (doses to about 114 µM), for the others: at the top dose activity change, negative = inhibition, usual class: inhibitors | AlphaScreen BAZ2B-H3K14Ac peptide displacement | Q9UIF8; further: potency means the concentration at half of the fitted maximal effect; on the % scale 0 is the no-effect control and ±100 the full control effect; nearly all actives have a fitted effect of over 60% in size
#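 Complex of BAZ2B and biotin-H3K14Ac (50 nM apiece) forms over 30 min at RT, then faces library compounds up to 110 uM for another 30 min; AlphaScreen beads added, 20 min dark incubation, luminescence read.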
# * = called active by the depositor; ? = inconclusive; · = no result given; [ ] = dose if it differs, or a comment. Unless noted, the call rests on the fitted dose curve; in most records, active means well fitted curve in the direction sought with a large enough effect; inconclusive means small, poorly fitted or top-dose-only effect, or another doubt; inactive means no such curve, though single readings can be large; an effect the other way counts as inactive or inconclusive.
SMILES,KAT2A inh,HP1b binding inh,PI5P4Ka inh,PLK1 PBD block,JMJD2A Tudor,BAZ2B inh
Cc1cccc(OCC(=O)N/N=C/C=C/c2ccco2)c1,?,-1.3%,-76.0*,-19.0%,-35.0%,?
O=S(=O)(O)c1cc(N=C=S)ccc1/C=C/c1ccc(N=C=S)cc1S(=O)(=O)O,-2.4%,·,·,·,·,·
CCc1nnc(NC(=O)c2cc(=O)c3cc(C)ccc3o2)s1,-1.3%,31.3%,·,·,-12.8%,-8.8%
S=c1[nH]nc(-c2ccc(Cl)cc2)n1/N=C/c1ccco1,-7.2%,-4.0%,-6.2,-23.1%,39.8µM*,-26.0%
Cc1ccc(Cn2c(CO)cnc2SCC(=O)Nc2ccc(C)c(Cl)c2)cc1,?,-22.5%[57 µM],·,·,-19.8%,?
COC(=O)c1cccc(C(=O)Nc2ccc(F)cc2)n1,15.8µM*,30.4%,·,-6.4%,-2.5%,0.7%[57.1 µM]
NS(=O)(=O)c1cccc(NC(=O)c2cccc(S(=O)(=O)N3CCCCCC3)c2)c1,-4.4%,25.8%,-0.3,2.6%,-2.7%,·
CC(=O)c1cc(NC(=O)c2ccccc2)c(=O)oc1C,-6.7%,?,-3.0,?,-33.4%,-20.8%
CSCC[C@H](NC(=O)[C@H](Cc1c[nH]c2ccccc12)NC(=O)CNC(=O)[C@H](Cc1ccc(O)cc1)NC(=O)[C@H](C)NC(=O)[C@H](CCC(=O)O)NC(=O)[C@H](CCC(=O)O)NC(=O)[C@H](CCC(=O)O)NC(=O)[C@H](CCC(=O)O)NC(=O)[C@H](CCC(=O)O)NC(=O)[C@H](CC(C)C)NC(=O)[C@H](Cc1c[nH]c2ccccc12)NC(=O)[C@@H]1CCCN1C(=O)CNC(=O)[C@@H]1CCC(=O)N1)C(=O)N[C@@H](CC(=O)O)C(=O)N[C@@H](Cc1ccccc1)C(=O)NCC(=O)O,-3.3%,·,·,·,·,·
Cc1cccc(C(=O)OCC(=O)NC(=O)c2ccccc2)c1O,?,14.5%,-3.4,0.6%,-4.8%,79.4µM*
C/C(=N\NC(=O)CNC(=O)C1COc2ccccc2O1)c1ccc(Cl)cc1 (configuration not stated),0.6%,26.1%,-12.0,5.1%,-5.2%,4.4%
Cc1cc(OC(C)C(=O)NCc2ccncc2)c2c(C)cc(=O)oc2c1 (configuration not stated),-11.1%,16.3%,8.0,?,-25.3%,-2.7%
COc1cc(OC)c(OC)cc1/C=N/NC(=O)c1cnccn1,-4.0%,17.9%,2.7,-11.9%,?,-13.9%
O=C(O)c1ccc(Cl)cc1Nc1nc2cc(Cl)ccc2o1,?,-3.1%,-16.8,18.9µM*,-22.6%,-4.1%
S=c1[nH]c2cc3ccccc3cc2[nH]1,-29.2%,1.2%,-4.3,29.9µM*,-23.3%,-17.8%
Cc1c(C(=O)O)cccc1-n1c(C)cc(C=O)c1C,-4.4%,1.2%,-3.0,?,50.1µM*,?
Cc1cccc(C)c1NC(=O)CN1CCc2ccccc2C1,·,43.3%,3.0,-3.2%,-5.7%,·
CCc1ccc(C2CC(=O)c3c([nH]c(C(=O)OC4CCCCCC4)c3C)C2)cc1 (configuration not stated),7.1%,22.2%,·,·,-1.0%,1.3%
O=C(COc1cccc2cccnc12)N/N=C/c1ccccc1O,-13.7%,97.0%,-3.0,3.5%,-33.4%,-34.5%
Cc1ccc(-c2cn(-c3ccccc3)c(=S)[nH]2)cc1C,-21.1%,?,-5.4,29.9µM*,?,31.6µM*
O=C(/C=C/c1ccc(Br)o1)Nc1nccs1,-2.9%,?,?,21.2µM*,31.6µM*,-14.5%
CSc1cc(-c2ccc(Cl)cc2)[nH]c(=O)c1C#N,-10.8%,67.7%,-2.7,-18.1%,-4.2%,-15.7%
COc1ccc(-n2nc(C(=O)NCC(=O)Nc3ccccn3)c3ccccc3c2=O)cc1Cl,-14.5%,83.2%,7.6,-1.1%,31.6µM*,?
Cc1csc(NC(=O)c2cnccn2)n1,-4.7%,-1.9%,6.7,-4.0%,7.94µM*,?
Cc1ccc(S(=O)(=O)N2CCN(C3CC4CCC3C4)CC2)cc1 (configuration not stated),-3.8%,31.6µM*,0.6,-18.9%,14.1µM*,31.6µM*
SMILES,KAT2A inh,HP1b binding inh,PI5P4Ka inh,PLK1 PBD block,JMJD2A Tudor,BAZ2B inh
CCSc1nnc2ccc(-c3ccc(OC)c(OC)c3)nn12,-13.5%,-16.4%[57 µM],-10.2,21.2µM*,?,3.7%
CCOC(=O)c1ccc(Nc2ccc([N+](=O)[O-])cn2)cc1,-0.9%,11.0%,-0.8,-5.3%,-10.3%,-5.8%
O=C(NCc1ccc(F)cc1)n1c(-c2ccccc2)c(P(=S)(c2ccccc2)c2ccccc2)c2ccccc21,·,·,·,·,-11.6%,·
Cc1cccc(Nc2ccc([N+](=O)[O-])cc2C(=O)O)c1,-6.5%,0.3%,1.0,-9.4%,?,50.1µM*
Cc1ccc(Cn2c(C)c(CNCCCc3ccccc3)c(C(=O)O)c2C)cc1,-0.7%,13.3%,·,·,-30.2%,?
O=C1CN(C(=O)COc2ccc([N+](=O)[O-])cc2Cl)c2ccccc2N1,-5.3%,21.6%,-7.4,-0.5%,-28.1%,-5.2%
CNC(=O)c1ccc(NC(=O)CCNC(=O)Nc2ccccc2)cc1,-4.3%,38.0%,6.1,-2.0%,-0.7%,-1.6%
COc1ccc(S(=O)(=O)N2CCN(Cc3cccc([N+](=O)[O-])c3)CC2)cc1,·,?,0.7,-3.9%,20µM*,·
COc1cccc(/C=N\NC(=O)c2sc(N)nc2C)c1OC,2.2%,-21.9%,?,26.7µM*,-16.0%[11.4 µM],-12.1%
COc1cc2c(c(OC)c1CC=C(C)C)C[C@H](c1ccc(O)cc1O)CO2,·,-30.9%,22.5,1.4%,56.2µM*,·
CCCCCCCCNCCS(=O)(=O)NN1CCOCC1,-22.2%,42.0%,-68.6*,7.52µM*,-4.8%,·
COc1cccc(CN(C)C[C@@H]2OCc3cnnn3CCCC(=O)N([C@@H](C)CO)C[C@H]2C)c1,·,·,-3.6,-9.3%,·,·
CCCCCn1c(SCCc2ccccc2)nc2c1c(=O)[nH]c(=O)n2C,2.0%,27.0%,-4.0,-8.6%,-14.5%,14.0%
CCOC(=O)c1c(C)oc2c1c(CN1CCN(C(=O)OCC)CC1)c(O)c1ccccc12,-9.0%,-26.5%,-56.2*,?,?,?
COc1cc(/C=C/C(=O)CC(=O)/C=C/c2ccc(O)c(OC)c2)ccc1O,-10.4%,-14.6%,?,3.4%,?,39.8µM*
Cc1ccc(-c2nc3c(c(SCC(=O)Nc4cccc(C(=O)O)c4)n2)Cc2cccc(C)c2O3)cc1,?,?,·,·,3.16µM*,7.08µM*
CCCN1CCCc2cc(CN(CCCN3CCOCC3)C(=O)Nc3ccc(CC)cc3)ccc21,-17.1%,?,·,·,?,8.91µM*
Cc1ccc(Sc2ccc(N3CCCC(C(=O)Nc4ccc(F)cc4)C3)nn2)cc1 (configuration not stated),2.2%,26.1%,·,·,-11.9%,2.7%
